# Experimental data reported in PubChem BioAssay (NCATS).
# Results filed as inconclusive are left out. A call without a number means that no potency is given here. Calls of active or inactive are those of the source. Calls come from the whole dose curve; as a rule, active = well fitted curve in the direction sought with a large enough effect; inconclusive = small, poorly fitted or top-dose-only effect, or another doubt; inactive = no such curve, though single readings can be large; an effect the other way counts as inactive or inconclusive.
# Experiments:
# 7G8 = test: qHTS profiling for inhibitors of Plasmodium falciparum proliferation (AID 504749); note: nearly all actives have a fitted effect of over 60% in size; details: P. falciparum in erythrocytes, SYBR Green DNA, 72 h; series mostly up to 28.7 µM
# In short: (§1)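 P. falciparum-infected erythrocytes (0.3% parasitemia, 2.5% hematocrit final) were exposed to compounds for 72 h at 37 C in 5% CO2, then lysed with SYBR Green buffer overnight at room temperature; parasite DNA fluorescence was normalized to artemisinin and DMSO controls.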
# ATS95 = test: as above; details: P. falciparum in erythrocytes, SYBR Green DNA, 72 h; series mostly up to 28.7 µM
# In short: as §1
# CP203 = test: as above; details: P. falciparum in erythrocytes, SYBR Green DNA, 72 h; series mostly up to 28.7 µM
# In short: as §1
# CP215 = test: as above; details: P. falciparum in erythrocytes, SYBR Green DNA, 72 h; series mostly up to 28.7 µM
# In short: as §1
# CP247 = test: as above; details: P. falciparum in erythrocytes, SYBR Green DNA, 72 h; series mostly up to 28.7 µM
# In short: as §1
# CP260 = test: as above; details: P. falciparum in erythrocytes, SYBR Green DNA, 72 h; series mostly up to 28.7 µM
# In short: as §1
# CP266 = test: as above; details: P. falciparum in erythrocytes, SYBR Green DNA, 72 h; series mostly up to 28.7 µM
# In short: as §1
# CP268 = test: as above; details: P. falciparum in erythrocytes, SYBR Green DNA, 72 h; series mostly up to 28.7 µM
# In short: as §1
# CP291 = test: as above; details: P. falciparum in erythrocytes, SYBR Green DNA, 72 h; series mostly up to 28.7 µM
# In short: as §1
# CP297 = test: as above; details: P. falciparum in erythrocytes, SYBR Green DNA, 72 h; series mostly up to 28.7 µM
# In short: as §1
# CP325 = test: as above; details: P. falciparum in erythrocytes, SYBR Green DNA, 72 h; series mostly up to 28.7 µM
# In short: as §1
# CP335 = test: as above; details: P. falciparum in erythrocytes, SYBR Green DNA, 72 h; series mostly up to 28.7 µM
# In short: as §1
# DIV14 = test: as above; details: P. falciparum in erythrocytes, SYBR Green DNA, 72 h; series mostly up to 28.7 µM
# In short: as §1
# DIV17 = test: as above; details: P. falciparum in erythrocytes, SYBR Green DNA, 72 h; series mostly up to 28.7 µM
# In short: as §1
# GB4 = test: as above; details: P. falciparum in erythrocytes, SYBR Green DNA, 72 h; series mostly up to 28.7 µM
# In short: as §1
# ICS = test: as above; details: P. falciparum in erythrocytes, SYBR Green DNA, 72 h; series mostly up to 28.7 µM
# In short: as §1
# P93_24 = test: as above; details: P. falciparum in erythrocytes, SYBR Green DNA, 72 h; series mostly up to 28.7 µM
# In short: as §1
# PC26 = test: as above; details: P. falciparum in erythrocytes, SYBR Green DNA, 72 h; series mostly up to 28.7 µM
# In short: as §1
# PC49 = test: as above; details: P. falciparum in erythrocytes, SYBR Green DNA, 72 h; series mostly up to 28.7 µM
# In short: as §1
# [1] = S16 Schwann cell PMP22 intronic element firefly luciferase assay (AID 624032); note: nearly all actives have a fitted effect of over 30% in size
# In short: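 Rat S16 Schwann cells stably carrying a PMP22 intronic element-driven Fluc reporter were seeded overnight, then exposed to compounds for 24 h at 37 °C. Luminescence was normalized to PTC124 (positive control) and DMSO (0% activity).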
# Potency is the fitted concentration of half-maximal effect.
Compound,Potency (7G8),Potency (ATS95),Potency (CP203),Potency (CP215),Potency (CP247),Potency (CP260),Potency (CP266),Potency (CP268),Potency (CP291),Potency (CP297),Potency (CP325),Potency (CP335),Potency (DIV14),Potency (DIV17),Potency (GB4),Potency (ICS),Potency (P93_24),Potency (PC26),Potency (PC49),Potency [1]
COc1cccc(OC)c1C(=O)NC1C(=O)N2C1SC(C)(C)C2C(=O)O (stereo not drawn),inactive,inactive,inactive,inactive,inactive,inactive,inactive,inactive,inactive,inactive,inactive,inactive,inactive,inactive,inactive,inactive,inactive,inactive,inactive,
NC(=O)NC(CCC(=O)O)C(=O)O (stereo not drawn),inactive,inactive,inactive,inactive,inactive,inactive,inactive,inactive,inactive,inactive,inactive,inactive,inactive,inactive,inactive,inactive,inactive,,inactive,inactive
CCCCCCCCCCCCCCCC(=O)OC[C@H](O)[C@H]1OC[C@@H](O)[C@@H]1O,inactive,inactive,inactive,inactive,inactive,inactive,inactive,inactive,inactive,inactive,inactive,inactive,,inactive,inactive,inactive,inactive,inactive,inactive,
CC(O)C1CCC2C3CCC4CC(O)CCC4(C)C3CCC12C (stereo not drawn),inactive,inactive,inactive,inactive,inactive,inactive,inactive,inactive,inactive,inactive,inactive,inactive,inactive,inactive,inactive,inactive,inactive,inactive,inactive,
C[C@H]1[C@@H](OC(=O)CCC(=O)O)OC2OC3(C)CC[C@H]4[C@H](C)CC[C@@H]1[C@@]24OO3 (stereo partly drawn),1.4 nM (active),5 nM (active),5.4 nM (active),5.4 nM (active),5 nM (active),5 nM (active),0.0239 µM (active),5.4 nM (active),4.3 nM (active),4.8 nM (active),6 nM (active),4.8 nM (active),3.4 nM (active),4.3 nM (active),3 nM (active),3.2 nM (active),2.2 nM (active),0.0034 µM (active),,2.56 µM (active)
C[C@@H]1C(SC2Cn3cnc[n+]3C2)=C(C(=O)[O-])N2C(=O)[C@H]([C@@H](C)O)[C@@H]12 (stereo partly drawn),inactive,inactive,inactive,inactive,inactive,inactive,inactive,inactive,inactive,inactive,inactive,inactive,inactive,inactive,inactive,inactive,inactive,inactive,inactive,inactive
CC1(C)OC[C@@H]2O[C@@]3(C(=O)O)OC(C)(C)O[C@@H]3[C@@H]2O1,inactive,inactive,inactive,inactive,inactive,inactive,inactive,inactive,inactive,inactive,inactive,inactive,inactive,inactive,inactive,inactive,inactive,inactive,inactive,inactive
Cc1ccccc1N1C(=O)c2cc(N)ccc2N/C1=C\F,inactive,inactive,inactive,inactive,inactive,inactive,inactive,inactive,inactive,inactive,inactive,inactive,,,inactive,,inactive,inactive,inactive,inactive
O=C1NC(=O)C2C3C=CC(C3)C12 (stereo not drawn),inactive,inactive,inactive,inactive,inactive,inactive,inactive,inactive,inactive,inactive,inactive,inactive,inactive,inactive,inactive,inactive,inactive,inactive,inactive,inactive
CC(=O)N[C@H]1[C@H](O[C@@H]2c3ccc(c(Cl)c3)Oc3cc4cc(c3O[C@@H]3O[C@H](CO)[C@@H](O)[C@H](O)C3C)Oc3ccc(cc3Cl)C[C@H]3NC(=O)[C@@H](N)c5ccc(O)c(c5)Oc5cc(O)cc(c5)[C@H](NC3=O)C(=O)N[C@H]4C(=O)N[C@H]3C(=O)N[C@@H]2C(=O)N[C@@H](C(=O)O)c2cc(O)cc(O[C@H]4O[C@H](CO)[C@@H](O)C(O)[C@@H]4O)c2-c2cc3ccc2O)O[C@H](CO)[C@@H](O)[C@@H]1O (stereo partly drawn),inactive,inactive,inactive,inactive,inactive,inactive,inactive,inactive,inactive,inactive,inactive,inactive,inactive,inactive,inactive,inactive,inactive,inactive,inactive,inactive
OCC1O[C@H](O[C@H]2C(O)C(O)C(O)O[C@@H]2CO)C(O)C(O)C1O (stereo partly drawn),inactive,inactive,inactive,inactive,inactive,inactive,inactive,inactive,inactive,inactive,inactive,inactive,inactive,inactive,inactive,inactive,inactive,inactive,inactive,inactive
O=C1C(I)=CC(=C(c2cc(I)c(O)c(I)c2)c2ccccc2C(=O)O)C=C1I,inactive,inactive,inactive,inactive,inactive,inactive,inactive,inactive,inactive,inactive,inactive,inactive,inactive,inactive,inactive,inactive,inactive,inactive,inactive,
NC(=O)C1CC2(NC(=O)NC2=O)c2cc(F)ccc2O1 (stereo not drawn),inactive,inactive,inactive,inactive,inactive,inactive,inactive,inactive,inactive,inactive,inactive,inactive,,inactive,inactive,inactive,inactive,inactive,inactive,inactive
O=[N+]([O-])O[C@H]1CO[C@H]2[C@@H]1OC[C@H]2O,inactive,inactive,inactive,inactive,inactive,inactive,inactive,inactive,inactive,inactive,inactive,inactive,inactive,inactive,inactive,inactive,inactive,inactive,inactive,inactive
NC[C@@H]1O[C@H](OC2[C@@H](CO)O[C@@H](OC3[C@H](O)[C@H](N)C[C@H](N)[C@H]3OC3O[C@H](CO)[C@@H](O)[C@H](O)[C@@H]3N)[C@H]2O)C(N)[C@H](O)[C@@H]1O (stereo partly drawn),inactive,inactive,inactive,inactive,inactive,inactive,inactive,inactive,inactive,inactive,inactive,inactive,inactive,inactive,inactive,inactive,inactive,inactive,inactive,inactive
OCC1O[C@@H](O[C@@H]2C(CO)OC(O)C(O)C2O)C(O)C(O)C1O (stereo partly drawn),inactive,inactive,inactive,inactive,inactive,inactive,inactive,inactive,inactive,inactive,inactive,inactive,inactive,inactive,inactive,inactive,inactive,inactive,inactive,inactive
CCCCC(=O)OCC(=O)[C@]1(O)Cc2c(O)c3c(c(O)c2[C@H](OC2CC(NC(=O)C(F)(F)F)C(O)C(C)O2)C1)C(=O)c1c(OC)cccc1C3=O (stereo partly drawn),1260 nM (active),2000 nM (active),1690 nM (active),4780 nM (active),3160 nM (active),2000 nM (active),1.69 µM (active),5360 nM (active),4260 nM (active),1510 nM (active),3380 nM (active),1510 nM (active),1690 nM (active),1510 nM (active),3790 nM (active),794 nM (active),2000 nM (active),1.51 µM (active),,0.721 µM (active)
C[n+]1c2cc(N)ccc2cc2ccc(N)cc21,63.1 nM (active),1120 nM (active),1070 nM (active),1070 nM (active),1120 nM (active),316 nM (active),1.35 µM (active),757 nM (active),1200 nM (active),1350 nM (active),953 nM (active),849 nM (active),213 nM (active),269 nM (active),213 nM (active),,562 nM (active),1.35 µM (active),447 nM (active),
CN1[C@@H]2CC[C@@H]1CC(OC(=O)[C@H](CO)c1ccccc1)C2 (stereo partly drawn),inactive,inactive,inactive,inactive,inactive,inactive,inactive,inactive,inactive,inactive,inactive,inactive,inactive,inactive,inactive,inactive,inactive,inactive,,inactive
CCCCCCCCCCCCCCCC(=O)OCC(COP(=O)(O)OCC[N+](C)(C)C)OC(=O)CCCCCCCCCCCCCCC (stereo not drawn),inactive,inactive,inactive,inactive,inactive,inactive,inactive,inactive,inactive,inactive,inactive,inactive,inactive,inactive,inactive,inactive,inactive,inactive,inactive,inactive
CC[C@@]1(O)C[C@H](O[C@H]2C[C@@H](N(C)C)[C@@H](O[C@H]3C[C@@H](O)[C@@H](O[C@H]4CCC(=O)[C@@H](C)O4)[C@@H](C)O3)[C@@H](C)O2)c2c(cc3c(c2O)C(=O)c2c(O)cccc2C3=O)[C@H]1C(=O)OC,39.8 nM (active),316 nM (active),849 nM (active),849 nM (active),251 nM (active),39.8 nM (active),1.2 µM (active),953 nM (active),849 nM (active),953 nM (active),849 nM (active),169 nM (active),379 nM (active),478 nM (active),601 nM (active),44.7 nM (active),316 nM (active),1.2 µM (active),,
OCCOC[C@H]1O[C@H](OCCO)[C@H](OCCO)[C@@H](OCCO)[C@@H]1OCCO (tested in a mixture with another compound),inactive,inactive,inactive,inactive,inactive,inactive,inactive,inactive,inactive,inactive,inactive,inactive,inactive,inactive,inactive,inactive,inactive,inactive,inactive,inactive
